Experimental data taken from PubChem BioAssay.
The source made the active and inactive calls. Unless noted, no rule for the calls is given here.

Tests used:
[1] = test system: XIP peptide (Xip251-270) binding; assay: XIP fragment 251-270 binding compounds – biochemical, small-molecule microarray, fluorescence 635/667 nm, 0.1 µg/mL protein, primary screen (AID 1182); conditions: fluorescent protein binding, 635 nm, higher = more signal, called active from +8 up or from −8 down
XIP peptide (Xip251-270) = assay: compounds binding XIP fragment 251-270 – biochemical, small-molecule microarray, fluorescence 635/667 nm, 0.5 µg/mL protein, primary screen (AID 1183); conditions: fluorescence 635 nm, higher = more signal
[2] = blood-stage malaria parasite viability loss – strain 3D7, DAPI fluorescence, 100 nL, primary screen (AID 1184);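 also: parasites grown inside human red blood cells in medium with human serum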; conditions: P. falciparum 3D7 growth, 3 d, higher = more signal
[3] = target: Homeobox protein Hox-A13 (Mus musculus) (UniProt Q62424); assay: disruptors of Hoxa13 oligonucleotide interaction – biochemical, fluorescence polarization, labeled oligonucleotide, primary screen (AID 1185); conditions: Hoxa13:DNA binding, 15 min, higher = more signal, called active from +8 up or from −8 down
Sequence of Homeobox protein Hox-A13 (Mus musculus) (Q62424 whole entry, looked up): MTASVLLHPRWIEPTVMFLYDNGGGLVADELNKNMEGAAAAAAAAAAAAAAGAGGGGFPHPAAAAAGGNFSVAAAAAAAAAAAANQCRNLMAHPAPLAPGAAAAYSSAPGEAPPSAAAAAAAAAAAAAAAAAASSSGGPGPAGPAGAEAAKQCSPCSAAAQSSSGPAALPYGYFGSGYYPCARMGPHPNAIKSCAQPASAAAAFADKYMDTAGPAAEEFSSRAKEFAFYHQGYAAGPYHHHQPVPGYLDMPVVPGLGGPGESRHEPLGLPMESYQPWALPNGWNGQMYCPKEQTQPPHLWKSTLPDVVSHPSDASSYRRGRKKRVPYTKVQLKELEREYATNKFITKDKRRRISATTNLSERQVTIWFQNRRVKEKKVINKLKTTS

[4] = blockers of DNA damage checkpoint Chk1 activation – imaging, HeLa, hydroxyurea, phospho-Chk1 antibody, percent positive cells, primary screen (AID 1186); conditions: hydroxyurea-induced phospho-Chk1 immunofluorescence imaging, higher = more signal
[5] = blockers of DNA damage checkpoint Chk1 activation – imaging, HeLa, hydroxyurea, phospho-Chk1 nuclear intensity, primary screen (AID 1187); conditions: hydroxyurea-induced phospho-Chk1 immunofluorescence imaging, higher = more signal

| Compound | composite z-score [1] | composite z-score (XIP peptide (Xip251-270)) | z-score [2] | z-score [3] | z-score [4] | z-score [5] |
| --- | --- | --- | --- | --- | --- | --- |
| COC(=O)Cn1c(C(=O)N2CCCC2)cc2c1C[C@H]1CN(C(=O)c3ccccc3)[C@@](Cc3ccccc3)(C(=O)OC)[C@@H]21 | 0.564 (inactive) | 0.535 | -0.252 | -4.99 (inactive) | -1.29 (inactive) | -0.687 (inactive) |
| Cc1ccc(S(=O)(=O)c2cc3oc2CC[C@@H](CO)NC(=O)N(C)Cc2cn(nn2)C[C@H](Cc2ccccc2)NC3=O)cc1 | -0.126 (inactive) | -0.612 | -0.746 | -4.42 (inactive) | -0.131 (inactive) | -0.0334 (inactive) |
| CC(C)C[C@@H]1NC(=O)[C@H]2C[C@@H](C(=O)NCCCCCC[N+](C)(C)C)[C@@H](c3ccc(O)cc3)N2C1=O | 0.28 (inactive) | 0.608 | 1.17 | -3.14 (inactive) | 0.554 (inactive) | 0.61 (inactive) |
| C=CC[C@]1(C(=O)O)N=C(c2ccc(OCCCO)cc2)O[C@H]1c1ccccc1N=[N+]=[N-] | 0.718 (inactive) | -0.519 | -1.3 | -5.25 (inactive) | -0.0145 (inactive) | 0.144 (inactive) |
| C=CCC1=C[C@H]2[C@H]([C@@H]3C=C[C@]2(CC=C)C(=O)[C@]32CO2)[C@@]2(CO2)C1=O | 1.7 (inactive) | -0.489 | -0.0419 | -1.29 (inactive) | -0.556 (inactive) | -0.606 (inactive) |
| CO[C@]12C=C(Br)[C@@H](C[C@@H]1c1ccccc1)[C@@]1(CO1)C2=O | 0.484 (inactive) | 0.521 | -1.03 | -0.507 (inactive) | -0.655 (inactive) | -0.337 (inactive) |
| CC(=O)NCCCC[C@@H]1NC(=O)[C@@H]2C[C@H](C(=O)NCc3ccc(F)cc3)[C@H](c3cccc(OCCO)c3)N2C1=O | 0.356 (inactive) | 0.117 | 0.447 | -4.11 (inactive) | 0.676 (inactive) | 0.312 (inactive) |
| CC(C)CNC(=O)[C@@]1(C)c2ccccc2C(=O)N(Cc2ccc(OC(F)(F)F)cc2)[C@H]1c1ccc(CO)cc1 | -0.332 (inactive) | -1.4 | -1.12 | -2.24 (inactive) | -0.273 (inactive) | -0.177 (inactive) |
| CCc1cccc(NC(=O)O[C@H]2[C@H](OC(=O)Nc3ccccc3)[C@@H](OC(=O)Nc3ccccc3)[C@@H](OC)O[C@@H]2CO)c1 | 0.652 (inactive) | 0.886 | -2.16 | -5.07 (inactive) | -0.235 (inactive) | -0.0949 (inactive) |
| COCCOC(=O)N1C(=O)[C@@]2(c3cc(C#CCNC(N)=O)ccc31)[C@H](c1ccc(OCCO)cc1)N1[C@H](c3ccccc3)[C@H](c3ccccc3)OC(=O)[C@H]1[C@@H]2C(=O)N1CCCCCCC1 | 0.067 (inactive) | -0.26 | -2.1 | -11.3 (active) | 0.174 (inactive) | 0.272 (inactive) |
| CO[C@H]1O[C@H](CO)[C@@H](OC(=O)Nc2ccc3c(c2)OCO3)[C@H](OC(=O)Nc2ccccc2)[C@@H]1OC(=O)Nc1ccccc1 | 1.06 (inactive) | 0.649 | -1.76 | -5.39 (inactive) | 0.171 (inactive) | 0.889 (inactive) |
| CN(C)CCCC[C@@H]1NC(=O)[C@@H]2C[C@H](C(=O)NCCCCCNC(=O)CS)[C@H](c3ccc(O)cc3)N2C1=O | 0.207 (inactive) | -0.279 | 0.386 | -0.848 (inactive) | -0.205 (inactive) | -0.456 (inactive) |
